Bioassay records: PubChem, National Center for Advancing Translational Sciences (NCATS)
IL-1B inflam inh: inflammasome signaling inhibition, IL-1 beta readout; activity change, % at 57.5 µM; 360,000 tested, 4.7% active; THP-1 LPS/ATP IL-1B secretion, AlphaLISA, 16 h; active compounds read low; in the data active means activity change below about -50%; inconclusive means mostly about -30% to -49%
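Secreted IL-1B measured by AlphaLISA bead assay after 16 h compound exposure of THP-1 cells; compounds (final up to 57.5 uM) added 1 h before LPS (250 ng/mL) and ATP (1.25 mM) stimulation; lower signal means less secretion.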
TDP1 cell noCPT: qHTS for Inhibitors of human tyrosyl-DNA phosphodiesterase 1 (TDP1): qHTS in cells in absence of CPT; DT40 Tdp1-/- hTDP1 cells, no CPT, ATP luminescence, 48 h; Potency, µM (series often up to 46.2 µM), inactives show at the top dose activity change, negative = growth inhibition, hits mostly inhibitors; 420,000 tested, 15% active; further: potency means the concentration at half of the fitted maximal effect; nearly all actives have a fitted effect of over 55% in size
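Chicken DT40 Tdp1-/- cells complemented with human TDP1, screened without camptothecin (DMSO vehicle only), 400 cells/well. Compounds pin-transferred, cells incubated at 37 °C for at least 48 hr. Growth read as ATP-dependent luminescence (CellTiter-Glo, 30 min at RT).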
uPA generation: inhibitors of cell surface uPA generation; cell surface uPA generation assay, qHTS; Potency, µM (highest dose often 38.3 µM), for the others: top-dose activity change, negative = inhibition, actives largely listed as inhibitors; 330,000 tested, 0.31% active; AID 540303; active means well fitted inhibition curve with a large enough effect; inconclusive means small, poorly fitted or top-dose-only effect; inactive means no such curve, though single readings can be large or run the other way; tested in mouse RAW 264.7 cells; further: potency means the concentration at half of the fitted maximal effect; nearly all actives have a fitted effect of over 55% in size
HT1080 IDH1KD tx: HT-1080 IDH1 knockdown cell toxicity (counter line). Potency, µM (doses to about 46.1 µM), without a hit: at the top dose activity, negative = toxicity, hits mostly cytotoxic. HT-1080 IDH1 knockdown viability, ATP luminescence, 48 h. 360,000 tested, 2% active. AID 686971;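 further: potency means the concentration at half of the fitted maximal effect; 0% = DMSO wells and -100% = cell-free medium wells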
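Luminescent ATP read-out (CellTiter-Glo, 10 min at room temperature) after 48 h compound exposure at 37 °C gave viability of IDH1-knockdown HT-1080 cells. Activity was normalised to DMSO and cell-free wells, then fitted as concentration-response curves.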
DT40 TDP1 CPT: growth inhibition of DT40 Tdp1-/-;hTDP1 cells with camptothecin (screen for TDP1 inhibitors) | chicken DT40 Tdp1-/-;hTDP1 cells + 20 nM CPT, ATP luminescence, 48 h | Potency, µM (top dose mostly 46.2 µM), for the others: top-dose activity change, negative = growth inhibition, usual class: inhibitors | 420,000 tested, 12% active; further: potency means the concentration at half of the fitted maximal effect; nearly all actives have a fitted effect of over 55% in size
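Cell growth measured by CellTiter-Glo luminescence after a minimum 48 h, 37 C compound exposure with 20 nM CPT in Tdp1-knockout DT40 cells stably expressing hTDP1, seeded 400/well; qHTS titration format.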
HT1080-NT tox: kills 2HG-producing HT-1080-NT fibrosarcoma cells | HT-1080-NT fibrosarcoma viability, CellTiter-Glo ATP luminescence, 48 h | AID 686970 | 360,000 tested, 1.6% active | Potency, µM (series often up to 46.1 µM), without a hit: at the top dose activity, negative = less viability, actives largely listed as cytotoxic;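 further: NT is the 2HG producing partner of a matched IDH1 knockdown line; potency means the concentration at half of the fitted maximal effect; 0% = DMSO-treated cells and -100% = media-only wells without cells; nearly all actives have a fitted effect of over 55% in size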
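Read-out is CellTiter-Glo luminescence after 10 minutes at room temperature, following 48 hours' compound treatment of HT-1080-NT cells (750 cells/well, RPMI, 5% FBS, 37 degrees C).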
An asterisk follows results filed as active; [ ] = dose if it differs, or a comment. An excerpt weighted towards active compounds, which were near 19% of everything screened. Unless noted, the call rests on the fitted dose curve; in most records, active means well fitted curve in the direction sought with a large enough effect; inconclusive means small, poorly fitted or top-dose-only effect, or another doubt; inactive means no such curve, though single readings can be large; an effect the other way counts as inactive or inconclusive. Unless noted, on the % scale 0 is the no-effect control and ±100 the full control effect.

How did Cc1cccc(NC(=O)CCN2CCN(c3ccccc3F)CC2)c1 do in these assays?
TDP1 cell noCPT: inconclusive; DT40 TDP1 CPT: -29%

What do the screens show for `NC(=S)N/N=C/c1ccc(OC(=O)c2cccnc2)cc1`?
IL-1B inflam inh: 27; TDP1 cell noCPT: 0%; uPA generation: -6%; HT1080 IDH1KD tx: 5%; DT40 TDP1 CPT: 2%; HT1080-NT tox: 9%

Results for C=CCC[C@@H](Cc1ccc(F)cc1)C(=O)OC[C@@H](Cc1ccccc1)NC(=O)[C@@H](CC=C)CC(=O)N[C@@H](CO)Cc1ccccc1 ?
IL-1B inflam inh: -17; TDP1 cell noCPT: inconclusive; uPA generation: 7%; HT1080 IDH1KD tx: -16%; DT40 TDP1 CPT: inconclusive; HT1080-NT tox: -4%

What do the screens show for `Cc1nc(N2CCN(S(=O)(=O)c3ccccc3C#N)CC2)c2c(-c3cccs3)csc2n1`?
IL-1B inflam inh: -3; TDP1 cell noCPT: 21µM*; uPA generation: -15%; HT1080 IDH1KD tx: -13%; DT40 TDP1 CPT: inconclusive; HT1080-NT tox: -2%

How did Cn1c(CNC(=O)CCNC(=O)c2ccc(F)c(F)c2)cc(=O)n(C)c1=O do in these assays?
IL-1B inflam inh: -4; TDP1 cell noCPT: 27%; uPA generation: -18%; HT1080 IDH1KD tx: -5%; DT40 TDP1 CPT: -6%; HT1080-NT tox: inconclusive

Results for O=c1c(-c2ccccc2)nc2cnc(Oc3ccccc3)nc2n1Cc1cccs1 ?
TDP1 cell noCPT: inconclusive; DT40 TDP1 CPT: -8%

Results for CN(CCCS(=O)(=O)[O-])c1ccc(/C=C/c2ccc3ccccc3[n+]2C)cc1 ?
IL-1B inflam inh: 10; TDP1 cell noCPT: inconclusive; uPA generation: -8%; HT1080 IDH1KD tx: -3%; DT40 TDP1 CPT: -15%; HT1080-NT tox: 1%

How did CCN(C[C@H]1N[C@@](Cc2ccccc2)(C(=O)OC)[C@H]2C(=O)N(Cc3ccccc3)C(=O)[C@@H]12)C(=O)Nc1ccc(C)cc1 do in these assays?
IL-1B inflam inh: -7; TDP1 cell noCPT: 16µM*; uPA generation: inconclusive; HT1080 IDH1KD tx: inconclusive; DT40 TDP1 CPT: inconclusive; HT1080-NT tox: inconclusive

Results for COc1ccccc1NC(=S)N1CCNC(=O)C1CC(=O)Nc1cccc(C)c1 (configuration not stated) ?
IL-1B inflam inh: -14; TDP1 cell noCPT: 17%; uPA generation: -2%; HT1080 IDH1KD tx: -3%; DT40 TDP1 CPT: 5%; HT1080-NT tox: -11%

How did O=C(C1CCC1)N1CCc2cc(S(=O)(=O)NCc3ccc(F)cc3)ccc21 do in these assays?
TDP1 cell noCPT: -26%; DT40 TDP1 CPT: inconclusive

How did CCn1c(C)cc(C(=O)CSc2nnc(C3CC3)n2C2CC2)c1C do in these assays?
IL-1B inflam inh: inconclusive; TDP1 cell noCPT: inconclusive; HT1080 IDH1KD tx: 9%; DT40 TDP1 CPT: inconclusive; HT1080-NT tox: 4%

What do the screens show for `CCOC(=O)C1=C(COC(=O)c2cc(S(=O)(=O)N3CCOCC3)ccc2F)NC(=O)NC1C` (configuration not stated)?
IL-1B inflam inh: -95*; TDP1 cell noCPT: -6%; uPA generation: 7%; HT1080 IDH1KD tx: -2%; DT40 TDP1 CPT: -20%; HT1080-NT tox: -5%

Results for NC(=O)C1CCN(C(=O)/C(=C/c2ccccc2)NC(=O)c2ccccc2)CC1 ?
IL-1B inflam inh: 0; TDP1 cell noCPT: 18%; uPA generation: 7%; HT1080 IDH1KD tx: 10%; DT40 TDP1 CPT: 5%; HT1080-NT tox: 6%

What do the screens show for `Cc1ccc(-n2c(=O)c3oc4ccccc4c3n(Cc3ccccc3)c2=O)cc1C`?
TDP1 cell noCPT: 13µM*; DT40 TDP1 CPT: 21µM*

How did CN1C(=O)c2ccc(NC(=O)c3cccc4ccccc34)cc2C1=O do in these assays?
IL-1B inflam inh: 29; TDP1 cell noCPT: -20%; uPA generation: 2%; HT1080 IDH1KD tx: -5%; DT40 TDP1 CPT: 4%; HT1080-NT tox: 0%

Results for CC(O)(c1ccc(F)c(F)c1)c1nc(-c2ccncc2)cs1 (configuration not stated) ?
IL-1B inflam inh: 12; TDP1 cell noCPT: 13µM*; HT1080 IDH1KD tx: inconclusive; DT40 TDP1 CPT: 21µM*; HT1080-NT tox: -25%

Results for Cc1ccc(C2NC(=O)c3n[nH]c(-c4cccs4)c32)cc1 (configuration not stated) ?
TDP1 cell noCPT: 18µM*; DT40 TDP1 CPT: inconclusive

What do the screens show for `O=C(Nc1ccc(N2CCCCC2)cc1)c1ccc2c(c1)OCCO2`?
IL-1B inflam inh: -27; TDP1 cell noCPT: inconclusive; uPA generation: -13%; HT1080 IDH1KD tx: -28%; DT40 TDP1 CPT: inconclusive; HT1080-NT tox: -7%

Results for CCC1=[N+](CC(=O)c2ccc(C)cc2)CCn2cccc21 ?
IL-1B inflam inh: -3; TDP1 cell noCPT: 5.2µM*; uPA generation: -3%; HT1080 IDH1KD tx: -9%; DT40 TDP1 CPT: 4.1µM*; HT1080-NT tox: -15%

What do the screens show for `COc1ccccc1CN1CCNC(=O)C1CC(=O)N(C)C1CCOCC1` (configuration not stated)?
IL-1B inflam inh: -4; TDP1 cell noCPT: 0%; HT1080 IDH1KD tx: 11%; DT40 TDP1 CPT: 3%; HT1080-NT tox: 12%

What do the screens show for `O=C(Nc1cc(Sc2ccccn2)cc([N+](=O)[O-])c1)c1cccc(Cl)c1`?
IL-1B inflam inh: inconclusive; TDP1 cell noCPT: inconclusive; uPA generation: -13%; HT1080 IDH1KD tx: inconclusive; DT40 TDP1 CPT: inconclusive; HT1080-NT tox: inconclusive

How did COc1ccc(OCCn2c(CCNC(=O)C3CCCCC3)nc3ccccc32)cc1 do in these assays?
TDP1 cell noCPT: 13µM*; DT40 TDP1 CPT: inconclusive

What do the screens show for `COc1ccccc1C(=O)Nc1nc(-c2ccccc2)ns1`?
TDP1 cell noCPT: 23µM*; DT40 TDP1 CPT: -29%

Results for COc1ccc(C(CNC(=O)c2cc(SC)ccc2Cl)N(C)C)cc1 (configuration not stated) ?
IL-1B inflam inh: inconclusive; TDP1 cell noCPT: 0%; uPA generation: -5%; HT1080 IDH1KD tx: 1%; DT40 TDP1 CPT: inconclusive; HT1080-NT tox: -2%

How did COc1cccc([C@H]2Nc3ccc(S(=O)(=O)Nc4cc(C)ccc4C)cc3[C@H]3C=CC[C@H]32)c1 do in these assays?
TDP1 cell noCPT: 5.2µM*; DT40 TDP1 CPT: 3.7µM*

Results for Cc1cc(C)n(CCCN2CCC(C(=O)Nc3cccc(-c4cccc(F)c4)c3)CC2)n1 ?
IL-1B inflam inh: -65*; TDP1 cell noCPT: 18µM*; uPA generation: inconclusive; HT1080 IDH1KD tx: 0%; DT40 TDP1 CPT: inconclusive; HT1080-NT tox: -4%

What do the screens show for `O=C(Nc1ccc2nc(-c3ccccc3)[nH]c2c1)c1cccs1`?
IL-1B inflam inh: -65*; TDP1 cell noCPT: 13µM*; uPA generation: -17%; HT1080 IDH1KD tx: 16%[9.24 µM]; DT40 TDP1 CPT: 26µM*; HT1080-NT tox: inconclusive
